Test results as given in PubChem BioAssay AID2320 (National Center for Advancing Translational Sciences (NCATS), 2010).
Records with an inconclusive call do not appear. A call without a number means that no potency is given here. Active and inactive are the calls of the source. Calls follow the shape of the full dose curve.

Test: A qHTS for Small Molecule Inhibitors of Shiga Toxin (Confirmatory); also: nearly all actives have a fitted effect of over 75% in size
Potency is read from the fitted curve at half-maximal effect.

| SMILES | Potency |
| --- | --- |
| CCc1nc2ccccc2c(=O)n1NCCc1ccccc1 | inactive |
| Cc1noc(C)c1S(=O)(=O)Nc1cccc(CO)c1 | inactive |
| Cc1cc(C)nc(Sc2ccc3nnnn3n2)n1 | 28.3 µM (active) |
| Cc1cc(C)c2nc(-c3ccccn3)cc(C(=O)NCc3ccco3)c2c1 | 15.9 µM (active) |
| CCOC(=O)C1CCCN(c2nc3ccccc3nc2C(C#N)C(=O)OCC)C1 (stereo not drawn) | inactive |
| COc1ccc(C2C(C#N)=C(C)NC3=C2C(=O)CC(C)(C)C3)c(OC)c1 (stereo not drawn) | inactive |
| COc1cc(/C=C2/C(=O)c3cccc([N+](=O)[O-])c3C2=O)c(Br)cc1O | 22.5 µM (active) |
| Cc1cc(C)nc(SCC(=O)Nc2cc(C)on2)n1 | inactive |
| O=C(COc1ncnc2ccccc12)NCCC1=CCCCC1 | inactive |
| O=C(NC1CCCCC1)c1cccc(S(=O)(=O)N2CCCCC2)c1 | inactive |
| O=C(O)Cc1ccc2oc(-c3ccccn3)nc2c1 | 12.6 µM (active) |
| CCCCc1ccc(NS(=O)(=O)N(C)C)cc1 | inactive |
| CCCNC(=O)c1ccc2snnc2c1 | inactive |
| Cc1cccc(NC(=O)C2CCCC2)c1 | 0.0252 µM (active) |
| C=C1C(O)C2OC3(CCC(/C=C/C(C)C4CC(C)=CC5(OC(CC(C)(O)C(=O)O)CCC5O)O4)O3)CCC2OC1C(O)CC(C)C1OC2(CCCCO2)CCC1C (stereo not drawn) | 20 µM (active) |
| CCNc1c(NC(=O)c2cccs2)c(=O)oc2ccccc12 | inactive |
| CC(OC(=O)c1ccc2c(=O)n3c(nc2c1)CCC3)C(N)=O (stereo not drawn) | inactive |
| CCOC(=O)c1c(C)[nH]c(C2=NNC(=NC3CC3)SC2)c1C | 0.0449 µM (active) |
| Cc1ccc(OCC(=O)NNC(=O)CCC(=O)Nc2ccc(C)cc2C)cc1 | inactive |

| SMILES | Potency |
| --- | --- |
| COc1ccc(OCc2cccc(C(=O)O)c2)cc1 | 0.0356 µM (active) |
| Cc1nnc(N2C(=O)C(=O)/C(=C(/O)c3ccc4c(c3)OCCO4)C2c2ccc([N+](=O)[O-])cc2)s1 (stereo not drawn) | inactive |
| CN1CCN(C(=O)CN(C)S(=O)(=O)c2ccc(F)cc2)CC1 | inactive |
| O=C(O)c1cc(S(=O)(=O)Nc2ccc(OCc3ccccc3)cc2)ccc1Br | 7.11 µM (active) |
| COc1ccccc1NC(=O)CSc1nnc(CC(=O)Nc2ccccc2F)n1C | inactive |
| O=C(NCCC1=CCCCC1)C1CCN(S(=O)(=O)c2cccc3cccnc23)CC1 | inactive |
| CC(=O)c1ccccc1Oc1ncnc(N)c1[N+](=O)[O-] | inactive |
| Cc1nnc(NC(=O)C2COc3ccccc3O2)s1 (stereo not drawn) | 14.2 µM (active) |
| CCOc1ccccc1NC(=O)CCS(=O)(=O)c1cccs1 | inactive |
| CC(=O)Nc1ccc(N2N=C(C)C(N=Nc3ccccc3)C2=O)cc1 (stereo not drawn) | 11.3 µM (active) |
| COc1ccc(CNC(=O)C(OC(=O)c2ccco2)c2ccccc2F)cc1 (stereo not drawn) | inactive |
| Cn1nccc1C(=O)Nc1sc2c(c1C#N)CCCC2 | 20 µM (active) |
| CC1Cc2ccccc2N1Cc1cc(=O)n2ccsc2n1 (stereo not drawn) | inactive |
| O=C(Cn1cnc2cc([N+](=O)[O-])ccc2c1=O)NCc1ccc(Cl)cc1 | inactive |
| CCOC(=O)c1cnc2c(-c3cccc(Br)c3)cnn2c1C | 3.56 µM (active) |
| Cc1ccccc1C(=O)NN1CCOCC1 | inactive |
| COc1ccc(NC(=O)c2c(Cl)n(C)c3ccccc23)cc1 | 11.3 µM (active) |
| COc1ccccc1NC(=O)CSc1nnc(-c2ccco2)n1Cc1ccco1 | inactive |
| Cc1nn(-c2ccc(Cl)cc2)c(N)c1C(O)(CSc1nccn1C)C(F)(F)F (stereo not drawn) | inactive |
